Our source for the Potency, outcome and activity change, negative = cytotoxicity values is PubChem BioAssay (NCATS).

Unmarked numbers belong to inactive results. Inconclusive results are not listed. Calls of active or inactive are those of the source. Unless noted, the call rests on the fitted dose curve; in most records, active means well fitted curve in the direction sought with a large enough effect; inconclusive means small, poorly fitted or top-dose-only effect, or another doubt; inactive means no such curve, though single readings can be large; an effect the other way counts as inactive or inconclusive.

Test [1] is described as follows: Cell Viability - BJ (AID 421; calls by dose curve;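 further: potency means the concentration at half of the fitted maximal effect; cells exposed to compound for 40 hours at 37 °C before readout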). As to conditions: BJ fibroblast viability, qHTS. The essentials: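 Cytotoxicity as drop in intracellular ATP (CellTiter-Glo, 20 min RT) after 40 hr compound exposure of BJ fibroblasts at 37 °C. Titrations scaled between DMSO and 100 uM tamoxifen, Hill-fitted for AC50.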
For orientation: Quantitative high-throughput screening tests each substance at several concentrations.

A short description of test [2]: Cell Viability - Jurkat (AID 426;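 active means dose-dependent loss of cell ATP signal giving a full or clear fitted curve, ranked by lower potency value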;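 further: potency means the concentration at half of the fitted maximal effect; cells exposed to compound for 40 hours at 37 °C before ATP read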). The note with it: qHTS. The essentials:
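Seed 5000 Jurkat E6-1 cells/well; add compound; incubate 40 hr at 37 °C; add CellTiter-Glo; wait 20 min at room temperature; read luminescence. Fit concentration-response with Hill equation for AC50.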

Test [3] is described as follows: Cell Viability - Hek293 (AID 427;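 active means compounds whose dose-response curve shows a full or clear partial loss of cell viability, called from curve shape rather than a numeric limit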;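 further: potency means the concentration at half of the fitted maximal effect; cells exposed to compound for 40 hours at 37 °C before reading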). As to conditions: qHTS. The essentials:
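Luminescent ATP content (CellTiter-Glo, 20 min at room temperature) was measured after a 40 hr, 37 °C compound exposure of HEK293 cells. AC50 values came from Hill-equation fits of qHTS concentration-response data normalized to DMSO and 100 uM tamoxifen.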

Test [4] in a line: Cell Viability - HepG2 (AID 433; calls by dose curve;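 further: potency means the concentration at half of the fitted maximal effect; cells exposed to compound for 40 hours; potency for ATP loss meaning cytotoxicity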). The note with it: qHTS. Put shortly: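 ATP luminescence (CellTiter-Glo) after 40 h compound exposure, 37 °C, HepG2, 1500 cells/well, complete medium. Normalized: DMSO = basal, 100 uM tamoxifen = 100% inhibition. AC50 via standard Hill equation.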
Test [5] in a line: Cell Viability - MRC5 (AID 434; calls by dose curve;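 further: potency means the concentration at half of the fitted maximal effect; cells exposed to compound for 40 hours at 37 °C; potency reflects cytotoxicity seen as loss of intracellular ATP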). As to conditions: MRC5 lung fibroblast viability, qHTS. The essentials: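 MRC5 normal human lung fibroblasts (1500/well) were treated with compounds for 40 hr at 37 °C in complete medium, and viable cells were measured as intracellular ATP by CellTiter-Glo luminescence. AC50 came from Hill fits, normalized to DMSO and 100 uM tamoxifen.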
A short description of test [6]: Cell Viability - SK-N-SH (AID 435; calls by dose curve; further: potency means the concentration at half of the fitted maximal effect). As to conditions: SK-N-SH neuroblastoma cell viability qHTS. Put shortly:
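CellTiter-Glo ATP luminescence, 20 min RT read; cells pre-plated 5 hr, compound 40 hr at 37 °C, 1500 cells/well, complete medium. Normalized DMSO = 0, 100 uM tamoxifen = 100% inhibition; Hill-fit AC50.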

A short description of test [7]: Cell Viability - NIH 3T3 (AID 541).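 Further: cells exposed to compound for 40 hours; nearly all actives have a fitted effect of over 25% in size.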 Further: potency means the concentration at half of the fitted maximal effect.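 On activity change, negative = cytotoxicity: plate controls were DMSO alone for no effect and tamoxifen positive control for full effect.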 As to conditions: NIH 3T3 cell viability, qHTS; activity change, negative = cytotoxicity: at 92.2 µM (top of the series). Put shortly:
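AC50 values reflect concentration-dependent loss of intracellular ATP in NIH 3T3 cells after 40 hr treatment in complete culture medium, quantified by luciferase-based luminescence.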

Test [8] is described as follows: Cell Viability - HUV-EC-C (AID 542).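 Further: cells exposed to compound for 40 hours; nearly all actives have a fitted effect of over 35% in size.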 Further: potency means the concentration at half of the fitted maximal effect. On activity change, negative = cytotoxicity: on the % scale 0 is the no-effect control and ±100 the full control effect. The essentials: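 Decrease in cellular ATP, quantified by luciferase luminescence, reflects toxicity in normal human vascular endothelial HUV-EC-C cells given compound for 40 hr in complete culture medium. Values are AC50s from concentration-response curves.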
Test [9] can be described thus: Cell Viability - H-4-II-E (AID 543).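 Further: cells exposed to compound for 40 hours; nearly all actives have a fitted effect of over 35% in size.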 Further: potency means the concentration at half of the fitted maximal effect. Put shortly: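 Here, cytotoxicity is measured in the rat hepatoma line H-4-II-E as loss of intracellular ATP after 40 hr compound treatment, detected by luciferase luminescence.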
Test [10] is described as follows: Cell Viability - SH-SY5Y (AID 544).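 Further: cells exposed to compound for 40 hours; nearly all actives have a fitted effect of over 55% in size.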 Further: potency means the concentration at half of the fitted maximal effect. Put shortly: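 Cytotoxicity is scored as a concentration-dependent fall in intracellular ATP in human SH-SY5Y cells treated 40 hr in complete culture medium. Potency is expressed as AC50 from a Hill equation fit.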
The nature of test [11]: Cell Viability - Renal Proximal Tubule (AID 545).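 Further: cells exposed to compound for 40 hours; 0% = DMSO only and -100% = 100 µM tamoxifen; nearly all actives have a fitted effect of over 40% in size.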 The note with it: renal proximal tubule cells viability; activity change, negative = cytotoxicity: at 91.7 µM (top of the series). Put shortly:
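Rat kidney proximal tubule cells, freshly isolated; 1000 cells/well, 5 hr settle, compound 40 hr 37 °C. CellTiter-Glo 20 min RT, luminescence read. AC50 by standard Hill fit.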

Test [12] is described as follows: Cell Viability - Mesenchymal (AID 546).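 Further: cells exposed to compound for 40 hours before reading.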 Further: potency means the concentration at half of the fitted maximal effect.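 On activity change, negative = cytotoxicity: 0% = DMSO only and -100% = 100 µM tamoxifen.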 Put shortly:
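Normal human renal glomerulus-derived kidney mesenchymal cells, 1000 per well in complete medium, were treated with compounds for 40 hr at 37 °C. Viability was read as intracellular ATP by CellTiter-Glo luminescence; AC50 values came from Hill-equation fits of qHTS concentration-response data.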

Test [13] addresses Mitogen-activated protein kinase 10 (Mus musculus) (UniProt Q61831). The test is described as follows: JNK3 AlphaScreen Assay (AID 530; active means well fitted curve in either direction with a large enough effect, not every such curve was filed as active;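 further: kinase came from lysate of stimulated human HepG2 cells; signal reports phosphorylation of biotinylated GST-cJun 1-79 at Ser73 with 10 µM ATP; on the % scale 0 is the no-effect control and ±100 the full control effect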). The essentials: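 JNK3 came from HepG2 lysates pre-activated with IL-1beta and TNF-alpha and phosphorylated biotinylated GST-cJun (1-79) at 10 uM ATP, pH 7.6, room temperature. Compounds were titrated. AlphaScreen signal used anti-phospho-cJun (Ser73) antibody.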

The target of test [14] is Glucocorticoid receptor (Homo sapiens) (UniProt P04150). Briefly: GR-GFP Redistribution (AID 450;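 active means compounds whose dose series gives a full or clear partial fitted curve of increased nuclear translocation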; further: potency means the concentration at half of the fitted maximal effect). As to conditions: U2OS GR-GFP nuclear translocation, laser cytometry, 2 h.
Chain of Glucocorticoid receptor (Homo sapiens) (P04150 whole entry, looked up): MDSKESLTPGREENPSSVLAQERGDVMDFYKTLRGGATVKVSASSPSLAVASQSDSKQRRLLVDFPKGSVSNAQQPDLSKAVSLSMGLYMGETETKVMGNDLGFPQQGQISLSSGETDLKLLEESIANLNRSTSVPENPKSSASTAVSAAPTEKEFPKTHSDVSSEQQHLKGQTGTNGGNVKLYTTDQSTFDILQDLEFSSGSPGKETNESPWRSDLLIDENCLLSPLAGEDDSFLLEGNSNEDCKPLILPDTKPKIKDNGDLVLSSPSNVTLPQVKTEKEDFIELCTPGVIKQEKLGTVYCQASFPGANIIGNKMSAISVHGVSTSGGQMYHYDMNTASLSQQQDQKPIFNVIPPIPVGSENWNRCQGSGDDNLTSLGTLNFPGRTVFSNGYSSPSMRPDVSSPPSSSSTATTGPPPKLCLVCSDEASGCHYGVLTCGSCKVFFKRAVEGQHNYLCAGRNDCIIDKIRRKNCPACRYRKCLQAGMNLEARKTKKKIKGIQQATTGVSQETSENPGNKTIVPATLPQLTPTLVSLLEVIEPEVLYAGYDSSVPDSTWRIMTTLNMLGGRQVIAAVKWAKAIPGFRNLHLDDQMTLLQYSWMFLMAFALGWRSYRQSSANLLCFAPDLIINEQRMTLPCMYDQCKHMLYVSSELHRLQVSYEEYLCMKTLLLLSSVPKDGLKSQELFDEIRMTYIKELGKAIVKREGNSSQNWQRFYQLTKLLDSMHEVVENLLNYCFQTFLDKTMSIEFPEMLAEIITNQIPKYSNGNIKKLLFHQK

Turning to `[O]=[Cd]`, the Potency in [1], in test [2], in test [3], in [4], in test [5] and in test [6] was over 92 µM each time. In addition, the Potency result in [7], in [8], in test [9], in test [10], in [11] and in [12] was “inactive” in each case.

For `O=CC=O`, the Potency in test [1], in test [2], in test [3], in test [4], in test [5] and in test [6] was over 92 µM each time. Further, the Potency in test [7] was 12.6 µM (active). Moreover, the result in [13] was inactive. The Potency result in test [8], in [9], in [11] and in test [12] was “inactive” in each case.

With `O=C/C=C/c1ccccc1`, the Potency was over 92 µM in [1]; over 92 µM in test [4]; over 92 µM in [5]; over 92 µM in test [6]; 12.6 µM (active) in [7]. In addition, the result in [13] was inactive. In addition, the Potency result in [8], in test [9], in test [10], in [11] and in test [12] was “inactive” in each case.

For `ClCC1CO1` (stereo not drawn), the Potency in test [1], in test [2], in [3], in test [4], in test [5] and in test [6] was over 92 µM each time. For the same compound, in [13], the call was inactive. The Potency result in [7], in test [8], in test [9], in test [10], in test [11] and in test [12] was “inactive” each time.

In the case of `Oc1cc(Cl)c(Cl)cc1Cl`, the Potency in test [1], in test [3], in test [4] and in [5] was over 92 µM in each case. Moreover, in test [13], the result was inactive. The Potency entry in test [7], in test [8], in [9], in test [10], in test [11] and in test [12] was “inactive” each time.

For `C[C@]12CCC(=O)C[C@@H]1CC[C@@H]1[C@@H]2CC[C@]2(C)[C@@H](O)CC[C@@H]12`, the Potency in [1], in test [2], in [4], in [5] and in test [6] was over 92 µM in each case. For the same compound, the result in test [13] was inactive. Also, the Potency result in test [7], in test [8], in [10], in [11] and in [12] was “inactive” throughout.

As to `CCCCCCCCOC(=O)c1ccccc1C(=O)OCCCCCCCC`, the Potency in [1], in [3], in [4], in test [5] and in test [6] was over 92 µM throughout. Besides, the compound was classed as inactive in [13]. Further, the Potency entry in test [7], in test [8], in test [9], in test [10], in [11] and in [12] was “inactive” in each case.

As for `O=C(O)C(Cl)(Cl)Cl`, the Potency in test [1], in [2], in test [3], in [4], in [5] and in test [6] was over 92 µM each time. In addition, the outcome in [13] was inactive. Also, the Potency result in [7], in [8], in test [9], in [10], in test [11] and in test [12] was “inactive” throughout.

`COC1=CC(=O)O[C@@H](/C=C/c2ccccc2)C1`: the Potency in test [1], in test [2], in test [3], in test [4], in test [5] and in [6] was over 92 µM throughout. Besides, in test [13], the compound was called inactive. Further, the Potency entry in [7], in test [8], in [10], in [11] and in test [12] was “inactive” in each case.

For the compound `CCCCCl`, the Potency in test [1], in test [2], in [3], in test [4], in test [5] and in test [6] was over 92 µM in each case. In addition, the compound was called inactive in [13]. The Potency entry in [7], in test [8], in test [9], in test [10], in test [11] and in [12] was “inactive” in each case.

Consider `C[C@H]1CC[C@@H]2[C@@H](C)[C@H]3[C@H](C[C@H]4[C@@H]5CC=C6CC(O[C@@H]7O[C@H](CO)[C@H](O)[C@H](O[C@@H]8O[C@H](CO)[C@@H](O)[C@H](O)[C@H]8O)[C@H]7O[C@H]7O[C@@H](C)[C@H](O)[C@@H](O)[C@H]7O)CC[C@]6(C)[C@H]5CC[C@]34C)N2C1` (stereo partly drawn), for which the Potency in test [1] is 35 µM (active); in test [2], 32.5 µM (active); in test [3] it was 39.3 µM (active); in test [4] it was 23.7 µM (active); in test [5], 45 µM (active); in [6] it was 24.8 µM (active). For the same compound, the Potency in test [7], in test [8], in test [9], in [10] and in test [12] was 31.6 µM (active) in each case. Also, the result in test [13] was inactive. Besides, the activity change, negative = cytotoxicity in test [11] was -101% (active).

For the compound `N[C@@H](Cn1oc(=O)[nH]c1=O)C(=O)O`, the Potency in test [14] was over 46 µM. For the same compound, in [13], the compound was classed as inactive.

Regarding `CC(C)CCON=O`, the Potency in test [1], in test [2], in [3], in [4], in test [5] and in test [6] was over 92 µM throughout. Further, the compound was classed as inactive in test [13]. Besides, the Potency result in test [7], in [8], in [9], in test [10], in test [11] and in [12] was “inactive” throughout.
